Assay outcomes as filed in PubChem.
ATXN2 expr inh – Primary qHTS for Inhibitors of ATXN expression; AID 1745845, 2022; HEK-293 ATXN2-luciferase reporter, luminescence, 24 h; Potency, µM (series often up to 57 µM), inactives show top-dose activity change, negative = inhibition, actives largely listed as inhibitors; actives 0.72% (n = 360,000); also: % is scaled to controls: 0 for no effect and ±100 for the full control effect; nearly all actives have a fitted effect of over 55% in size
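qHTS (up to 57 uM final) was run with 24 h compound exposure of reporter cells at 37 °C. Each well was multiplexed: SteadyGlo luminescence measured ATXN2-luciferase expression after a fluorogenic Gly-Phe-AFC viability readout (25 uM final).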
HepG2 tox – qHTS for Inhibitors of TGF-b: Cytotox Counterscreen | AID 588856, 2011 | HepG2 CAGA-GFP viability, ATP luminescence, 18 h | actives 0.76% (n = 410,000) | Potency, µM (highest dose often 46.1 µM), for inactives: top-dose activity change, negative = cytotoxicity, hits mostly cytotoxic
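HepG2 CAGA-GFP cells (1000/well, DMEM with 1% FBS) received compound, then TGF-beta at 500 pg/mL final, and were incubated 18 hours at 37 degrees C. Viability was read by CellTiter-Glo luminescence. Media-only wells were set as complete cell-killing and DMSO as no toxicity.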
GLP-1R inv ag – qHTS of GLP-1 Receptor Inverse Agonists (Inhibition Mode); Glucagon-like peptide 1 receptor (Homo sapiens), P43220; HEK293 GLP-1R CRE-luciferase, luminescence, 24 h; GLP-1R form is constitutively active; Potency, µM (series often up to 38.3 µM), for the others: top-dose activity change, negative = inhibition, usual class: inhibitors; AID 624417, 2012; actives 1.6% (n = 410,000); also: % is scaled to controls: 0 for no effect and ±100 for the full control effect; nearly all actives have a fitted effect of over 55% in size
Target sequence (P43220 whole entry, looked up): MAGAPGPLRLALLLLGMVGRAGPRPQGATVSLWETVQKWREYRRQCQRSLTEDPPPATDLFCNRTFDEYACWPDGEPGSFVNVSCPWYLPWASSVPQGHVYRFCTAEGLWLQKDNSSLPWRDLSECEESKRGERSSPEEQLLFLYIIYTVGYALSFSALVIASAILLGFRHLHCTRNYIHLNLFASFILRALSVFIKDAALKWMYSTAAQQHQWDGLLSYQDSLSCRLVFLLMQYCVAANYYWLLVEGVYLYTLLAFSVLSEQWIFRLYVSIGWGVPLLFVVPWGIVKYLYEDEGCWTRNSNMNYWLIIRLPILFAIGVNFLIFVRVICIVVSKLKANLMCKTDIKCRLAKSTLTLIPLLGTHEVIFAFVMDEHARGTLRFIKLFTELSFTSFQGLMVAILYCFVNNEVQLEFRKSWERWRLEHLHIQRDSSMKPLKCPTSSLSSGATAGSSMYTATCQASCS
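HEK293 cells stably co-expressing a cAMP-responsive luciferase reporter and constitutively active GLP-1R were seeded, incubated 12 h, then exposed to compounds for 24 h at 37 C. Luminescence was read 12 min after detection reagent; inverse agonists lower signal.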
GLP1R ag – qHTS of GLP-1 Receptor Agonists; Potency, µM (top dose mostly 45.6 µM), for inactives: at the highest dose activation, hits mostly activators; actives 0.007% (n = 380,000); AID 624172, 2012; HEK293 GLP-1R CRE-luciferase, luminescence, 4-6 h; cells express a hypersensitive GLP-1R form; also: % of control where 0% means no effect
S2 tox – Viability Counterscreen for Primary qHTS for Inhibitors of ATXN expression. actives 0.49% (n = 400,000). Potency, µM (series often up to 56.7 µM), usual class: cytotoxic. S2 cells (HEK-293 line with an ATXN2-luciferase reporter) viability, CellTiter-Fluor protease fluorescence, 24 h. AID 651635, 2014; also: nearly all actives have a fitted effect of over 40% in size
TGFb inhibitor – qHTS for Inhibitors of TGF-b; HepG2 CAGA-GFP TGF-b/SMAD3 reporter, GFP fluorescence, 18 h; TGF-beta stimulated, 500 pg/mL final; Potency, µM (doses to about 46.1 µM), for inactives: at the top dose activity, negative = inhibition, actives largely listed as inhibitors; actives 1.2% (n = 410,000); also: % is scaled to controls: 0 for no effect and ±100 for the full control effect; nearly all actives have a fitted effect of over 65% in size
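HEPG2 CAGA-GFP reporter cells (1000/well, DMEM with 1% FBS) received compounds, then recombinant TGF-beta at 500 pg/mL final for 18 hours at 37 degrees C. Per-cell GFP summed per well was normalised to unstimulated and stimulated DMSO controls before curve fitting.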
An asterisk follows results filed as active; i = inactive; u = inconclusive; x = no result given. This is a sample that favours compounds with a hit; in the whole collection about 3.7% have one here. Calls follow the shape of the dose curve; as a rule, active = well fitted curve in the direction sought with a large enough effect; inconclusive = small, poorly fitted or top-dose-only effect, or another doubt; inactive = no such curve, though single readings can be large; an effect the other way counts as inactive or inconclusive. Potency is read from the fitted curve at half-maximal effect.

SMILES | ATXN2 expr inh | HepG2 tox | GLP-1R inv ag | GLP1R ag | S2 tox | TGFb inhibitor
O=C/C=C/c1c(-c2ccccc2)cc2oc3ccccc3cc1-2 | u | 15.8µM* | 30.9% | -0.4% | u | 11.2µM*
Cc1ccc2c(c1)c1c(n2CC(O)CN2CCCCCC2)CCCC1 (stereo not drawn) | -28.8% | -40.7% | u | 3.5% | u | -19.9%
CCOc1ccc(Br)cc1C1C(C(=O)OC)=C(C)NC2=C1C(=O)c1ccccc12 (stereo not drawn) | -1.4% | -27.5% | 8.1% | x | i | -28.0%
Cc1ccc(-n2c3nc(=O)[nH]c(=O)c-3cc3cc([N+](=O)[O-])ccc32)cc1C | x | -1.6% | 10µM* | 7.9% | i | 1.1%
CCn1c2ccccc2c2cc(/C=N/NC(=O)c3cc(O)cc(O)c3)ccc21 | -22.3% | -51.6% | u | 12.8% | u | 15.8µM*
CCOc1ccc(CNC(=O)c2ccc(Sc3ccc(Cl)cc3)c(NC(C)=O)c2)cc1 | u | -19.0% | u | 3.9% | i | u
O=C(NCc1cccc(Cl)c1)NCc1noc2ccccc12 | 5.1% | -16.4% | -4.1% | x | i | -10.2%
COc1cccc(/C=C/c2cnc3ccccc3n2)c1OC | x | -26.2% | x | x | x | 9.6%
CC(C)n1c(O)c(/C=C2\C=NN=C2c2ccccc2)sc1=S | 1.9% | 15.8µM* | u | 11.7% | i | u
O=C(NCCCCNC(=O)c1ccccc1Cl)c1ccccc1Cl | -0.7% | 10.1% | -14.8% | -5.1% | i | 21.5%
COc1ccc(C(O)(c2ccccc2OC)C(CN2CCOCC2)c2ccccc2)cc1 (stereo not drawn) | -23.5% | -6.5% | 10µM* | 1.3% | i | 16.5%
CCC/C(C#CCCN1C(=O)c2ccccc2C1=O)=C1/c2ccccc2C(=O)N1c1ccccc1 | u | -3.8% | 14.9% | -0.1% | u | -2.7%
O=S(=O)(N(Cc1ccccc1)[C@H](CO)Cc1ccccc1)N(Cc1ccccc1)[C@H](CO)Cc1ccccc1 | u | -10.0% | -5.2% | -4.4% | i | -8.3%
COC(=O)N/N=C/c1ccc([N+](=O)[O-])o1 | -24.8% | -22.5% | 0.9% | -9.1% | i | -25.0%
COc1ccccc1CNc1nc(NC(C)C)nc2cc(-c3ccccc3)sc12 | 20µM* | 12.6µM* | u | 4.4% | 14.1µM* | u
CCN(CC)CC(=O)OCC(=O)[C@@]1(O)CC[C@H]2[C@@H]3CCC4=CC(=O)CC[C@]4(C)[C@H]3[C@@H](O)C[C@@]21C | -5.8% | x | x | x | i | x
CC1CCCN(C(=O)c2ccc(OC3CCN(CCc4ccccc4)CC3)cc2)C1 (stereo not drawn) | x | -10.4% | 8.91µM* | 2.6% | u | -0.9%
CC1CCc2c(cc(-c3ccccc3)n2-c2ccc(C(=O)NC(C)C)cc2)C1 (stereo not drawn) | x | -1.2% | 6.31µM* | x | x | 7.94µM*
CCCC(=O)NC(c1ccc(OC)cc1)c1ccc2cccnc2c1O (stereo not drawn) | 1.89µM* | -8.7% | u | 3.1% | x | u
CN1CCN(c2ccccc2NC(=O)C(Cc2ccccc2)n2cccc2)CC1 (stereo not drawn) | 0.0% | -34.1% | u | 9.0% | 29.9µM* | -4.5%
COc1ccccc1C(=O)Nc1cccc(OCc2cc(=O)n3c4c(sc3n2)CCCC4)c1 | 9.9% | -3.0% | -2.7% | -2.0% | i | 10.2%
CCOc1cc(CNCc2cccs2)cc(Br)c1OCC | -20.9% | -40.8% | 10µM* | 13.7% | i | 2.5%
CN1CCN(CCCNC(=O)c2ccc(/C=C3/Sc4ccccc4N(Cc4cccc(Cl)c4)C3=O)cc2)CC1 | x | -125.3% | u | 5.3% | u | u
CC(C)[C@@H](NC(=O)OC(C)(C)C)c1cc(C(=O)c2c(-c3ccccc3)[nH]c3ccccc23)c(N)s1 | x | x | 7.08µM* | x | x | x
CCc1ccc(NC(=O)CCn2cnc3ccccc3c2=O)cc1 | 12.4% | -8.4% | 2.5% | x | i | -28.9%
SMILES | ATXN2 expr inh | HepG2 tox | GLP-1R inv ag | GLP1R ag | S2 tox | TGFb inhibitor
CC(C)OCCCN1C(=O)c2[nH]nc(-c3ccccc3O)c2C1c1ccccc1F (stereo not drawn) | x | -47.1% | u | x | x | 10µM*
C=CC[C@@H](CC(=O)N(CCO)Cc1ccccc1)C(=O)N[C@H](COC(=O)[C@@H](CC=C)Cc1ccc(F)cc1)Cc1c[nH]c2ccccc12 | 0.0% | -12.9% | u | -0.6% | u | u
COc1ccc(CN2CCN(CCc3ccccc3)C(CCO)C2)c(O)c1 (stereo not drawn) | -8.3% | -22.1% | 11.2µM* | 11.0% | i | -2.5%
COc1ccc(CCNc2ncnc3nc[nH]c23)cc1 | x | -4.7% | x | x | x | 5.1%
Cc1ccc(S(=O)(=O)c2cc3cc(C(=O)Nc4ccc(C)cc4C)ccc3oc2=O)cc1 | 15.0% | 0.3% | 9.6% | x | i | 5.3%
COc1ccc(O)c(CN2CCOc3c(cc(-c4cccc(OC)n4)cc3OC)C2)c1 | x | x | x | x | i | x
Cc1cc([N+](=O)[O-])ccc1NCc1ccc2ccccc2c1 | 5.0% | -7.3% | 20.5% | 3.3% | i | 20µM*
COCC1CCCN(Cc2ccc3c(c2)CN(C(=O)c2cccnc2OC)CCO3)C1 (stereo not drawn) | x | x | x | x | i | x
COc1ccccc1NC(=O)C1CCN(S(=O)(=O)c2ccc3[nH]c4c(c3c2)CCCCC4)CC1 | x | -20.6% | u | x | x | u
Cc1cccc(C)c1-n1c(C)cc(/C=N/NC(N)=S)c1C | -18.8% | -1.8% | 11.2µM* | -6.6% | u | -31.3%
CN(C)c1ccc(C(=O)Oc2cc(O/N=[N+](\[O-])N(C)C)c([N+](=O)[O-])cc2[N+](=O)[O-])cc1 | x | 2.6% | x | x | x | u
COc1cc(CNC(=O)CCCCC=CC(C)C)ccc1O | 7.1% | x | x | x | x | x
CC(C)CC(=O)NC(Nc1ccc([N+](=O)[O-])cc1)C(Cl)(Cl)Cl (stereo not drawn) | -5.8% | -48.3% | u | 2.3% | i | 15.8µM*
CCc1nnc(NC(=O)CSc2nccn2Cc2ccc(C)cc2)s1 | 12.6% | -4.1% | 14.6% | x | i | -14.9%
COc1ccccc1-c1c(C)nn2c(N3CCN(c4ccc(F)cc4)CC3)cc(C)nc12 | 7.7% | 4.7% | 0.7% | x | i | -3.9%
CCn1c2ccccc2c2cc(/C=N/NC(=O)c3ccncc3)ccc21 | u | -33.5% | u | 0.1% | u | 8.91µM*
COc1ccc(-c2nc3ccc(C)cn3c2Cc2cccc(Cl)c2)cc1OC | -36.0% | -27.6% | u | u | x | -13.7%
COc1ccc(-c2csc(C(C)(O)c3cccc(OC)c3)n2)cc1 (stereo not drawn) | 9.6% | -23.0% | 10µM* | 3.6% | i | -9.2%
